Data from PubChem BioAssay AID1016 (Sanford-Burnham Center for Chemical Genomics, 2008).
Among all 200,000 compounds or so, about 330 (0.17%) were called active. Many of the other results were omitted from the sample, so actives are more common in it than they were. Unmarked numbers belong to inactive results.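 How the source made its calls: active means activation factor of 2 or more at 20 µM, a signal rise over negative controls twice the positive control's; inactive means the rest.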

The molecules below were run on alkaline phosphatase, intestinal [Bos taurus] (assay: bovine intestinal alkaline phosphatase activators, primary screen, biochemical, bovine IAP, CDP-star luminescence (AID 1016)). Details: purified bovine IAP, 30 min, at 20 µM, stronger effect = higher value.
With Cc1cc(C)cc(NC(=S)NC2CC3CCCC(C2)N3Cc2cccs2)c1 (stereo not given) the activation factor was 3 (active). Molecule CN(C)CC1CCCCC1OC(=O)c1ccc(Cl)c(Cl)c1 (stereo not given) has an activation factor of 1. COP(=O)(OC)C(NC(=O)c1ccc(C)cc1)C(Cl)(Cl)Cl (stereo not given) showed an activation factor of 0.8. CCOC(=O)C1SC2(C(F)(F)C(F)F)CC1(O)c1c(c(OC)c3occc3c1OC)O2 (stereo not given) was tested, and the activation factor was 0.9. With CN(C)C(=O)Oc1ccc(OCc2cccc[n+]2C)cc1 the activation factor was 1.
